About 18,000 (4.4%) of roughly 410,000 compounds were called active. Another 7% or so got no clear call; they are omitted. The sample holds actives, similar compounds and a random draw of the others, so the mix is not that of the screen. Cut-off read from the data, not from the text of the source: active = activity change below about -60%; inconclusive = no clear call, values can overlap the other calls; inactive = above about -39%.

This is an account of results in PubChem BioAssay AID1259415 (National Center for Advancing Translational Sciences (NCATS), 2018).
% is set by controls: 0 for no effect and ±100 for the full control effect.

This test in a line: qHTS Assay for inhibitors of the human cytomegalovirus (HCMV). The note with it: HFF cells, HCMV-luciferase reporter, 72 h; at 57.5 µM; active compounds read low. The method, boiled down:
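Human foreskin fibroblasts infected with luciferase-reporter HCMV at MOI 1 PFU/cell, compounds at two doses. Luciferase measured 72 h post infection; normalized to buffer-only basal and Salinomycin (10uM) controls.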
Consider `O=C(NC(c1ccc(Cl)cc1)c1cnccn1)C1CCN(Cc2ccc(Cl)cc2)CC1` (stereo not given), for which the activity change, negative = inhibition was 18.3% (inactive).

As for `Cc1nnc(N2CCC(C(=O)Nc3ccc(F)cc3)CC2)c2nn(-c3ccc(Cl)cc3)c(C)c12`, the activity change, negative = inhibition was -83.4% (active).

Consider `CCOc1ccc(CCNC(=O)c2csc3c2CCCCC3)cc1`, for which the activity change, negative = inhibition is -5.3% (inactive).

Take `Cc1noc(C)c1S(=O)(=O)N(C)C[C@H]1Oc2c(NC(=O)Nc3ccc4c(c3)OCO4)cccc2C(=O)N([C@H](C)CO)C[C@@H]1C`: the activity change, negative = inhibition was 22.1% (inactive).

Turning to `CCC(C)NCCOCCOc1ccc(Br)cc1C` (stereo not given), the activity change, negative = inhibition is -37.4% (inactive).

For the compound `C=CCNC(=S)N/N=C/c1ccc(C)s1`, the activity change, negative = inhibition was 0% (active).

As to `Nc1cc(N)nc(SCC(=O)Nc2cccc(S(=O)(=O)N3CCCCC3)c2)n1`, the activity change, negative = inhibition is -9.15% (inactive).

On to `CC(C)(C)c1ccc(S(=O)(=O)N2CCN(C(=O)c3cc(-c4ccc(Br)cc4)n[nH]3)CC2)cc1`, for which the activity change, negative = inhibition is 0% (inactive).

With `CC(C)CNC(=S)NNC(=O)c1ccccc1OC(F)F`, the activity change, negative = inhibition is 2.34% (inactive).

For `Cc1ccc(C)c(NC(=O)C2CCCN(S(=O)(=O)c3cn(C)cn3)C2)c1` (stereo not given), the activity change, negative = inhibition is 44.9% (inactive).

`COc1ccc(N2CCN(C(=O)c3c(C)oc4nc(C)nc(N5CCCC5)c34)CC2)cc1`: the activity change, negative = inhibition is 18.7% (inactive).

Regarding `Cc1ccc(C(=O)NNC(=O)OC(C)(C)C)c(Cl)c1`, the activity change, negative = inhibition is -10.9% (inactive).

For `CCn1c(-c2ccncc2)n[nH]c1=S`, the activity change, negative = inhibition was -21.8% (inactive).

Consider `O=C(NCCN1CCN(C(=O)c2cccc([N+](=O)[O-])c2)CC1)C(=O)NCc1ccc(Cl)cc1`, for which the activity change, negative = inhibition is 27.7% (inactive).

With `O=C(NN=Cc1ccccc1O)NN=Cc1ccccc1O`, the activity change, negative = inhibition was -96.4% (active).

For `C[C@@H]1CN([C@H](C)CO)C(=O)CCCn2cc(nn2)CO[C@H]1CN(C)C(=O)Nc1ccc(N2CCCCC2)cc1`, the activity change, negative = inhibition is 5.98% (inactive).

Consider `COc1cc(NC(=O)c2ccccc2NS(=O)(=O)c2ccc(Cl)s2)cc(OC)c1`, for which the activity change, negative = inhibition is -99.7% (active).

Turning to `CCn1cc(C(=O)N(C)Cc2ccccc2)c(=O)c2cc(S(=O)(=O)N3CCCCCC3)ccc21`, the activity change, negative = inhibition is 4.41% (inactive).

For the compound `Cc1ccc(NC(=O)Cn2cnc3nc4c(cc3c2=O)CCCC4)cc1Cl`, the activity change, negative = inhibition was 19.1% (inactive).

With `O=C(c1cccs1)c1cn(CCOc2ccc(Cl)cc2)c2ccccc12`, the activity change, negative = inhibition is -4.55% (inactive).

With `CCn1cc(NC(=O)Nc2ccc(OC)c(OC)c2)c(C(N)=O)n1`, the activity change, negative = inhibition was -11.8% (inactive).

`Cc1ccccc1CNC(=O)C(=O)NCC(c1cccs1)S(=O)(=O)c1cccs1` (stereo not given): the activity change, negative = inhibition is -7.75% (inactive).

As to `COc1ccc(Cc2nnnn2CC(=O)O)cc1`, the activity change, negative = inhibition is -17% (inactive).

`O=C(NCCCN1CCCC1=O)C(=O)NCC1OCCN1S(=O)(=O)c1ccc(Br)cc1` (stereo not given): the activity change, negative = inhibition is -19.1% (inactive).

On to `CC(C)CC(NS(=O)(=O)c1ccc2c(c1)oc(=O)n2C)C(=O)NCc1ccccc1Cl` (stereo not given), for which the activity change, negative = inhibition is -14.5% (inactive).

`Cc1cc(F)ccc1NC1(c2ccccc2)C(=O)c2ccccc2C1=O`: the activity change, negative = inhibition is 6.52% (inactive).

On to `CCc1ccccc1NC(=O)c1ccc2nc(CCc3ccccc3)oc2c1`, for which the activity change, negative = inhibition was 30% (inactive).

`Cc1csc2nc(COC(=O)c3ccc(NC(=O)COc4ccccc4F)cc3)cc(=O)n12`: the activity change, negative = inhibition was 14.4% (inactive).

As for `Cc1coc2cc3oc(=O)c(CCC(=O)O)c(C)c3cc12`, the activity change, negative = inhibition was -38.4% (inactive).

With `O=C(Nc1ccc2c(c1)OCCO2)C1c2ccccc2OCC(=O)N1Cc1ccccn1` (stereo not given), the activity change, negative = inhibition was 3.21% (inactive).

Consider `Cc1ccc2nc3c(cc(C(=O)NC4CCCCC4)c(=N)n3C(C)C)c(=O)n2c1`, for which the activity change, negative = inhibition is -12.2% (inactive).

As for `COc1ccc2c(c1)Cc1sc(NC(=O)c3ccccc3Br)nc1-2`, the activity change, negative = inhibition is -70.4% (active).

Consider `Cc1ccc(-n2c(C)cc(C(=O)CSc3nnc4ccccn34)c2C)cc1`, for which the activity change, negative = inhibition was -86.1% (active).

Consider `COc1ccccc1-c1noc(-c2ccc(NCc3ccccc3)c([N+](=O)[O-])c2)n1`, for which the activity change, negative = inhibition was 0.104% (inactive).

On to `COc1cc(CC(=O)Nc2nc(-c3ccc(F)c(F)c3)cs2)cc(OC)c1OC`, for which the activity change, negative = inhibition is -77.3% (active).

On to `CCc1nn(-c2cc(Oc3cccc4ccccc34)nc(-c3ccccc3)n2)c(N)c1C#N`, for which the activity change, negative = inhibition is -68% (active).

`CCC(=O)N1CCc2cc(Br)cc(S(=O)(=O)CCC(=O)NCCc3ccc(OC)c(OC)c3)c21`: the activity change, negative = inhibition was 7.78% (inactive).

Regarding `Cc1ccnc(NC(=O)C2CCN(S(=O)(=O)c3c(C)c(C)cc(C)c3C)CC2)c1`, the activity change, negative = inhibition is -4.39% (inactive).

Take `Cc1oc2ncn(CC(C)C)c(=O)c2c1C(=O)N1CCN(c2ccccc2F)CC1`: the activity change, negative = inhibition was 14.5% (inactive).

As for `Cc1ccc(-c2nc(SCc3ccc(Br)cc3)n3[nH]c(=O)cc3n2)cc1`, the activity change, negative = inhibition was 81.8% (inactive).

In the case of `COc1ccc(CNC(=O)CSc2n[nH]c(-c3ccc(F)cc3)n2)cc1`, the activity change, negative = inhibition is 19.4% (inactive).

Consider `CCCCN(C)c1nnc(NC(=O)Nc2ccc(Br)c(C)c2)s1`, for which the activity change, negative = inhibition was -4.35% (inactive).

Take `COc1ccc(C(=O)Oc2ccc(-c3nnco3)cc2)cc1S(=O)(=O)N1CCOCC1`: the activity change, negative = inhibition is -83.8% (active).

For `Cc1cccc(-n2c(SCC(N)=O)nc3c(c2=O)C2(CCCCC2)Cc2ccccc2-3)c1`, the activity change, negative = inhibition was -70.4% (active).

Regarding `CCOC(=O)c1cnc(-n2nc(C)cc2C)nc1NNc1cc(C)nc(-c2ccccc2)n1`, the activity change, negative = inhibition was -1.83% (inactive).

On to `O=[N+]([O-])c1cc(S(=O)(=O)Nc2cccc(Cl)c2)ccc1N=Nc1c(O)[nH]c2ccccc12`, for which the activity change, negative = inhibition is -78.2% (active).

Turning to `COc1cccc(C2C(C(=O)Nc3ccc(C)cc3C)=C(C)Nc3c(C(=O)Nc4ccccc4)cnn32)c1` (stereo not given), the activity change, negative = inhibition was -31.3% (inactive).

`Cc1cccc(Cn2c(CN3CCC(C(=O)NCc4ccccc4Cl)CC3)cc3ccccc32)c1`: the activity change, negative = inhibition was -4.28% (inactive).

Turning to `COc1cc(NC(=O)c2cc([N+](=O)[O-])ccc2Br)ccc1NC(=O)c1ccco1`, the activity change, negative = inhibition is -60.9% (active).

Consider `Cc1cc(C(=O)N2CCC(C(=O)O)CC2)c(C(F)(F)F)o1`, for which the activity change, negative = inhibition is 0.635% (inactive).

For the compound `O=C1OC(C(=O)Nc2cccc(Br)c2)Cc2ccccc21` (stereo not given), the activity change, negative = inhibition is 7.91% (inactive).

With `CCC(=O)N1CCc2cc(S(=O)(=O)NCCC(=O)Nc3cccc(C)c3C)ccc21`, the activity change, negative = inhibition is 4.12% (inactive).

Take `COCCN(CC(=O)Nc1ccccc1C)S(=O)(=O)c1ccc(S(=O)(=O)N2CCCC2)cc1`: the activity change, negative = inhibition is 26.9% (inactive).

For `CCC(C(=O)Nc1cccc(Cl)c1C)n1nc(-c2ccc(C)cc2)ccc1=O` (stereo not given), the activity change, negative = inhibition was 12.4% (inactive).

As for `CN1CCN(Cc2c(O)ccc3c2oc(=O)c2ccccc23)CC1`, the activity change, negative = inhibition was -78.7% (active).

As to `COc1ccc(N(Cc2ccc(N(C)C)cc2)C(=O)c2ccc(S(C)(=O)=O)cc2)cc1`, the activity change, negative = inhibition was 6.32% (inactive).

Regarding `Cn1c(=O)c(C(=O)O)nn(-c2ccccc2)c1=O`, the activity change, negative = inhibition was -0.182% (inactive).

With `COCCNC(=S)N/N=C/c1c(C)[nH]c2ccccc12`, the activity change, negative = inhibition is -68.5% (active).

As for `Cc1cc(C)c2oc(C(=O)Nc3c(C(=O)Nc4ccccc4)oc4ccccc34)cc(=O)c2c1`, the activity change, negative = inhibition was 8.41% (inactive).

Consider `COc1ccc(CNC(=O)Cn2nnc(-c3ccc(S(C)(=O)=O)cc3)n2)cc1`, for which the activity change, negative = inhibition is 21.5% (inactive).

On to `COc1ccc(-n2nc3c(c2NC(=O)Cc2cccc(C)c2)CS(=O)C3)cc1` (stereo not given), for which the activity change, negative = inhibition was 0.139% (inactive).

On to `CCOc1ccc(NC(=O)CSc2c3c(nc4ccccc24)CCCC3)cc1`, for which the activity change, negative = inhibition is -11.9% (inactive).

In the case of `COC(=O)c1c(NC(=O)CN2CCN(S(=O)(=O)c3ccccc3[N+](=O)[O-])CC2)sc2c1CCC(C)C2` (stereo not given), the activity change, negative = inhibition is -60.3% (active).

With `CCOc1ccccc1NC(=S)N1CCN(c2cccc(C)c2C)CC1`, the activity change, negative = inhibition was -37.3% (inactive).

With `COc1ccccc1NC(=O)CN1C(=O)c2ccccc2Sc2ccc(C(=O)N3CCCC3)cc21`, the activity change, negative = inhibition is 14.4% (inactive).

Consider `CC(NC(=O)c1ccccc1F)c1cccc2ccccc12` (stereo not given), for which the activity change, negative = inhibition was -5.98% (inactive).

With `COc1ccc(CN2C(=O)CC(Cc3ccc(C)cc3)C2=O)cc1OC` (stereo not given), the activity change, negative = inhibition was -12.9% (inactive).

Turning to `COc1ccc(CCN2C(=O)c3oc4cc(C)cc(C)c4c(=O)c3C2c2ccccc2F)cc1OC` (stereo not given), the activity change, negative = inhibition is -2.86% (inactive).

Consider `O=C(c1ccc2c(c1)OCO2)N1CCNc2ccccc2C1`, for which the activity change, negative = inhibition is -3.54% (inactive).

As to `COc1cc(C(=O)NCC(c2ccc(Cl)cc2)N2CCOCC2)cc(OC)c1OC` (stereo not given), the activity change, negative = inhibition was 3.59% (inactive).

For the compound `COc1ccc(-c2nc3nc(C)cc(C)n3c2Nc2c(C)cccc2C)cc1`, the activity change, negative = inhibition was -8% (inactive).

As to `CCCNC(=O)CCC(=O)N1Cc2ccccc2Oc2ncccc21`, the activity change, negative = inhibition is 2.27% (inactive).

For `CCc1ccc(C2C(C(=O)Nc3ccccc3)=C(C)Nc3c(C(=O)Nc4ccc(C)cc4)cnn32)cc1` (stereo not given), the activity change, negative = inhibition was -39.9% (inactive).

Turning to `CC(C)Nc1ncnc2c1ncn2[C@H]1CN(Cc2ccncc2)C[C@@H](CO)O1`, the activity change, negative = inhibition was 23.6% (inactive).

Take `CC(=NCc1ccc2c(c1)OCO2)C1=C(O)c2ccccc2C1=O`: the activity change, negative = inhibition was 14.5% (inactive).

As for `CC1(C)C2CC=C(/C=N/NC(=O)c3ccc(Cl)cc3)C1C2` (stereo not given), the activity change, negative = inhibition is 23.1% (inactive).

Regarding `CCCCNC(=O)C1CCCN(c2nnc(C)c3c(C)n(-c4ccc(Cl)cc4)nc23)C1` (stereo not given), the activity change, negative = inhibition was -6.23% (inactive).

Consider `O=[N+]([O-])c1ccc(C(S(=O)(=O)Cc2ccccc2)S(=O)(=O)Cc2ccccc2)cc1`, for which the activity change, negative = inhibition is -20.9% (inactive).

For the compound `Cc1cccc2c(=O)cc(CSc3ccccc3NC(=O)C(C)C)[nH]c12`, the activity change, negative = inhibition is 45.6% (inactive).

As to `CCOc1ccc(NC(=O)CCC(=O)N2CC(C)Oc3ccc(C)cc32)cc1` (stereo not given), the activity change, negative = inhibition is -10.3% (inactive).

For `Cn1c(=O)n(C)c2cc(S(=O)(=O)Nc3ccc(F)cc3)ccc21`, the activity change, negative = inhibition is 41.5% (inactive).

For the compound `O=C(NNc1cc(Cl)cc(Cl)c1)c1c(F)cccc1Cl`, the activity change, negative = inhibition is -68.5% (active).

Consider `CCN1CCN(C(=O)C2CCN(S(=O)(=O)c3cc(Cl)ccc3Cl)CC2)CC1`, for which the activity change, negative = inhibition was 10.9% (inactive).

Consider `O=C(c1[nH]ncc1-c1ccc(Cl)cc1)C1CO1` (stereo not given), for which the activity change, negative = inhibition is -78.7% (active).

In the case of `CC(C)C[C@@H](COCc1ccc(Cl)cc1)N1CCN(C(=O)c2ccc(Cl)cc2Cl)CCC1=O`, the activity change, negative = inhibition was -13.1% (inactive).
